SRC1 TRFRET art – TR-FRET detection interference compounds, primary screen, artefact control for PPARgamma SRC-1 recruitment agonists, biochemical, TR-FRET emission ratio | TR-FRET detection artefact counter-screen; stronger effect = higher value | TR-FRET ratio at 8 µM | 99,000 compounds, 0.34% hits; in the data active = TR-FRET ratio above about 2300
PPARg SRC1 recr – PPARgamma agonists recruiting SRC-1 coactivator, primary screen, biochemical. PPARgamma-SRC-1 coactivator recruitment biochemical assay. activation, % at 8 µM. 200,000 compounds, 0.41% hits. AID 631, 2007; in the data active = activation above about 19%;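 also: 0% = DMSO and 100% = reference agonist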
Target sequence (P37231 whole entry, looked up): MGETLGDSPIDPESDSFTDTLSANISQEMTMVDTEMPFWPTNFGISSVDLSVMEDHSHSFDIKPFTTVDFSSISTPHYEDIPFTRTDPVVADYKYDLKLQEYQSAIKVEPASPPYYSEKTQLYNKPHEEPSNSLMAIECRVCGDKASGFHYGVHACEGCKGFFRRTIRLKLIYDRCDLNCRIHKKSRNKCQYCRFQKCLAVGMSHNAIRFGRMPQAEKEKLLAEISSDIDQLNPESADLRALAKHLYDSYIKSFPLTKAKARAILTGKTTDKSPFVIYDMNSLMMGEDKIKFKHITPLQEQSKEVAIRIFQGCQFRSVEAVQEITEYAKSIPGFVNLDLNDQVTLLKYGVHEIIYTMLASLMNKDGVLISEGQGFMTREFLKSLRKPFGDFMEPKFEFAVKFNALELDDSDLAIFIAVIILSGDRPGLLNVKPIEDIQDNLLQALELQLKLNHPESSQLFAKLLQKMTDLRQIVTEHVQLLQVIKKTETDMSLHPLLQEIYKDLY
PPARg SRC-2 ag – agonists of PPARg-SRC-2 recruitment, primary screen, biochemical, HTS; Peroxisome proliferator-activated receptor gamma (Homo sapiens), P37231; 200,000 compounds, 0.34% hits; PPARgamma LBD-SRC-2 recruitment; AID 1032, 2008; activation, % at 8 µM; in the data active = activation above about 22%;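 also: 0% = vehicle and 100% = reference agonist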
SRC3 TRFRET art – TR-FRET detection interference compounds, artefact control for PPARgamma SRC-3 recruitment agonists, biochemical, TR-FRET ratio | 99,000 compounds, 0.39% hits | AID 1048, 2008 | TR-FRET ratio at 8 µM | TR-FRET artefact counter-screen, PPARgamma/SRC-3 format; stronger effect = higher value
PPARg SRC3 recr – PPARgamma agonists recruiting SRC-3 coactivator, primary screen, biochemical; biochemical PPARgamma/SRC-3 coactivator recruitment assay; 200,000 compounds, 0.26% hits; activation, % at 8 µM; in the data active = activation above about 23%;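 also: 0% = DMSO and 100% = reference agonist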
SRC2 TRFRET art – TR-FRET signal artefacts, primary screen, artefact control for PPARgamma SRC-2 agonist project, biochemical | TR-FRET ratio at 8 µM | 200,000 compounds, 0.4% hits | TR-FRET artefact counter-screen; stronger effect = higher value
PPARg SRC2 conf – agonists of PPARgamma SRC-2 coactivator recruitment, confirmation, biochemical, HTS; shares compounds with PPARg SRC3 recr; biochemical SRC-2 recruitment by PPARgamma; activation, % at 8 µM; 790 compounds, 52% hits; in the data active = activation above about 22%;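 also: 0% = vehicle alone and 100% = reference agonist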
PPARg SRC1 ag – PPARgamma agonists recruiting SRC-1 coactivator, confirmation, biochemical. shares compounds with PPARg SRC3 recr. PPARgamma–SRC-1 coactivator recruitment biochemical assay. activation, % at 8 µM. 790 compounds, 43% hits. AID 1300, 2008; in the data active = activation above about 20%;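 also: 0% = vehicle wells and 100% = reference agonist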
PPARg SRC3 conf – PPARgamma-driven SRC-3 coactivator recruitment agonists, confirmation, biochemical; shares compounds with PPARg SRC3 recr; biochemical PPARgamma-SRC-3 coactivator recruitment, agonist mode; activation, % at 8 µM; 790 compounds, 29% hits; AID 1301, 2008; in the data active = activation above about 24%;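 also: 0% = vehicle wells and 100% = reference agonist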
The depositor's hits bear a star; nt = not tested or not shown. A selection: hits, their analogues and other compounds. The true share with any hit is near 0.9%. Rule as the data show it, unless noted: active = TR-FRET ratio above about 2000; inactive = the rest.

SMILES | SRC1 TRFRET art | PPARg SRC1 recr | PPARg SRC-2 ag | SRC3 TRFRET art | PPARg SRC3 recr | SRC2 TRFRET art | PPARg SRC2 conf | PPARg SRC1 ag | PPARg SRC3 conf
CC(=O)Nc1ccc(Cl)cc1C1COC(=O)C1=N (stereo not given) | 1639 | 1.6 | 11.1 | 1446 | -1.2 | 1550 | nt | nt | nt
COc1ccc2nc(SCC(=O)Nc3ccc(S(=O)(=O)N4CCCC4)cc3)c(C#N)cc2c1 | nt | 85.7* | 78.1* | nt | 83.2* | 4855* | 78.7* | 61.8* | 47.5*
N#Cc1ccccc1Sc1ccccc1C(=O)OCC(N)=O | 1827 | 7.3 | 4.1 | 1573 | 0.3 | 1702 | nt | nt | nt
O=C(CSc1ncnc2c1oc1ccccc12)c1cccs1 | nt | 51.7* | 30.2* | nt | 69.3* | 2091* | 38.1* | 25.2* | 22.7
COC(=O)c1[nH]c2ccc(Br)cc2c1NC(=O)CN1CCCc2ccccc21 | nt | 31.5* | 42.5* | nt | 50.3* | 2282* | 15.7 | 9.9 | 7.1
Cc1ccc2nc(NC(=S)NC(=O)c3ccco3)sc2c1 | 2516* | 21.6* | 28.8* | 2144* | 18.9 | 2308* | 55.7* | 44.0* | 37.2*
O=c1c2cn[nH]c2nc(SCc2cc(=O)n3cc(Br)ccc3n2)n1-c1ccc(Br)cc1 | 3354* | 32.7* | 35.8* | 2853* | 21.7 | 2457* | 28.1* | 18.6 | 20.4
Cc1cnc(NC(=O)c2ccc(OCC3CCCO3)cc2)s1 (stereo not given) | 1826 | 12.5 | 4.3 | 1284 | 6.8 | 1718 | nt | nt | nt
O=C1c2ccccc2C(=O)N1c1cccc(-c2csc(Nc3ccc4c(c3)OCO4)n2)c1 | 2024 | 18.8 | 25.6* | 1746 | 12.4 | 1630 | 13.8 | 12.3 | 8.3
Cc1ccccc1-c1n[nH]c(=S)o1 | nt | 46.1* | 67.5* | nt | 79.2* | 3075* | 49.9* | 33.5* | 35.6*
CCNC(=S)Nc1ccc(Cl)c(C(F)(F)F)c1 | 1999 | 0.3 | -0.2 | 1460 | 0.1 | 1507 | nt | nt | nt
CC(NC(=O)OC(C)(C)C)C(=O)NC(CCC(=O)OCc1ccccc1)C(N)=O (stereo not given) | 1797 | -0.5 | 4.0 | 1641 | 2.1 | 1476 | nt | nt | nt
N#Cc1c(-c2cccs2)nc(SCc2ccc(Cl)cc2)[nH]c1=O | 3031* | 32.2* | 42.7* | 2717* | 24.2* | 2686* | 36.4* | 25.1* | 24.2*
O=C(c1cc(F)ccc1F)C1CCCN(C(=O)CCN2CCCCO2)C1 (stereo not given) | 1889 | 3.0 | 6.2 | 1641 | 0.6 | 1533 | nt | nt | nt
CNC(=S)N1N=C(c2ccc(Br)cc2)CC1c1ccc(Br)cc1 (stereo not given) | nt | 30.0* | 28.4* | nt | 50.8* | 3230* | 47.3* | 37.4* | 28.0*
O=C(NCc1ccco1)c1cc(-c2ccncc2)nc2ccccc12 | nt | 0.8 | 0.3 | nt | 2.2 | 1597 | nt | nt | nt
Cc1ccc(C#CC[N+]2(CC#Cc3ccc(C)cc3)CCCCC2)cc1 | 1757 | -2.6 | 0.9 | 1578 | 0.6 | 1496 | nt | nt | nt
CCOC(=O)C1CCN(C(=O)Cc2c(C(=O)O)n(C)c3ccccc23)CC1 | nt | -2.9 | -0.4 | nt | 2.9 | 1539 | nt | nt | nt
COc1ccc2nc(SC)c(C#N)cc2c1 | 2037 | 7.5 | 11.4 | 2738* | 27.0* | 1641 | 75.3* | 57.7* | 43.0*
CC(C)Cn1[nH]c2c3c(ccc2c1=O)C(=O)c1ccccc1C3=O | nt | 15.3 | 20.0 | nt | 26.0* | 1610 | 5.0 | 4.2 | 4.7
